A selection: hits, their analogues and other compounds. The true share with any hit is near 5.4%.
VACV Venus inh – vaccinia inhibition (Venus reporter); Vaccinia virus Venus reporter expression, fluorescence; Potency, µM (highest dose often 36.5 µM), hits mostly inhibitors; 330,000 tested, 0.46% active; AID 720580; calls by dose curve; tested in A549 cells; note: nearly all actives have a fitted effect of over 30% in size
Vaccinia mCherry – inhibitors of vaccinia virus infection (mCherry reporter signal) | Vaccinia virus mCherry reporter infection, fluorescence | Potency, µM (doses to about 36.5 µM), most hits filed as inhibitors | 310,000 tested, 0.63% active | AID 720579; calls by dose curve; tested in A549 cells; note: nearly all actives have a fitted effect of over 35% in size
Sm TGR inh – inhibitors of Schistosoma mansoni thioredoxin glutathione reductase. Q962Y6. purified TGR, DTNB reduction, TNB absorbance 405 nm. 360,000 tested, 3% active. Potency, µM (highest dose often 114 µM), most hits filed as inhibitors. AID 485364; active = well fitted inhibition curve with a large enough effect; inconclusive = small, poorly fitted or top-dose-only effect; inactive = no such curve, though single readings can be large or run the other way; note: nearly all actives have a fitted effect of over 60% in size
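Kinetic colorimetric format: TGR-catalysed, NADPH-driven DTNB reduction monitored via TNB absorbance. Enzyme dispensed at 20 nM; compound exposure 15 min at room temperature before reaction start.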
Lassa entry inh – blocks Lassa virus binding to or entry into cells; Lassa virus pseudotype entry inhibition, cell reporter; Potency, µM (series often up to 37.9 µM), hits mostly inhibitors; 300,000 tested, 1.2% active; AID 540256; calls by dose curve; tested in HEK293 cells; note: nearly all actives have a fitted effect of over 50% in size
MARV entry inh – Marburg virus entry inhibition | Marburg virus pseudotyped entry inhibition, cell reporter | Potency, µM (doses to about 37.8 µM), hits mostly inhibitors | 300,000 tested, 1.8% active | AID 540276; calls by dose curve; tested in HEK293 cells
FMDV antiviral – foot and mouth disease virus antiviral activity | FMDV antiviral cell-based qHTS | Potency, µM (top dose mostly 57.9 µM), usual class: inhibitors | 410,000 tested, 1.2% active; calls by dose curve; tested in HEK293T cells; note: read-out not given here; nearly all actives have a fitted effect of over 45% in size
Of the large screens only hits and unclear results are named; the others gave an inactive call.

Cc1ccc(NC(=O)COC(=O)Cc2c[nH]c3ccccc23)cc1F	Sm TGR inh 50.1µM, MARV entry inh inconclusive
O=c1[nH]c(=O)n(Cc2ccccc2)c2nc(-c3ccc(Oc4ccc(F)cc4)c([N+](=O)[O-])c3)n(CCO)c12	VACV Venus inh 10µM, Lassa entry inh inconclusive, MARV entry inh inconclusive
Cc1nc(-c2ccc(O)c(O)c2)cs1	Sm TGR inh inconclusive
O=C(NCC1Cc2cccc(-c3ncccn3)c2O1)c1cccc(-c2ccccc2F)c1 (configuration not stated)	none (no result: Sm TGR inh, Lassa entry inh, MARV entry inh)
CC1(C)CC(Nc2ccc(Nc3ccccc3)cc2)CC(C)(C)N1	Sm TGR inh 6.3µM (no result: Lassa entry inh, MARV entry inh)
O=c1cc(-c2ccccc2O)oc2cc(O)ccc12	none (no result: Sm TGR inh, Lassa entry inh, MARV entry inh)
C/C(CC1CC(C)OC1=O)=N\NC(N)=S (configuration not stated)	none (no result: VACV Venus inh, Vaccinia mCherry, Lassa entry inh, MARV entry inh)
Cc1ccc(C(=O)OCc2cc(=O)n3nc(-c4cccs4)sc3n2)cc1	none (no result: MARV entry inh)
Cc1cccc(-c2cccc(C(=O)N3CCc4c(cnc(C)c4CNC(=O)c4cncs4)C3)c2)c1	none (no result: Sm TGR inh, Lassa entry inh, MARV entry inh)
O=C1c2ccccc2-c2onc3ccc(NCc4ccco4)c1c23	Sm TGR inh 11.2µM, MARV entry inh inconclusive, FMDV antiviral inconclusive
Cc1nnc(N2C(=O)c3cccc4c([N+](=O)[O-])ccc(c34)C2=O)s1	Sm TGR inh 4.5µM (no result: VACV Venus inh, Vaccinia mCherry, Lassa entry inh, MARV entry inh)
c1ccc(-c2csc3ncnc(Sc4nnnn4-c4ccccc4)c23)cc1	Vaccinia mCherry inconclusive (no result: Sm TGR inh, Lassa entry inh, MARV entry inh, FMDV antiviral)
Cc1ccc(NS(=O)(=O)c2cc(C(=O)Nc3cccc([N+](=O)[O-])c3)ccc2C)cc1	VACV Venus inh inconclusive, Vaccinia mCherry inconclusive, Lassa entry inh 18µM, MARV entry inh inconclusive
S=c1[nH]nc(-c2ccc(Cl)cc2)n1/N=C/C=C/c1ccco1	Sm TGR inh 40µM, Lassa entry inh inconclusive
COC(=O)c1ccccc1Sc1ncnc2onc(C)c12	Sm TGR inh inconclusive, MARV entry inh inconclusive, FMDV antiviral 28.2µM
CCCS(=O)(=O)c1c(S(=O)(=O)CCC)c2cc(C(C)(C)C)ccn2c1C(=O)c1ccccc1	Lassa entry inh inconclusive, MARV entry inh inconclusive, FMDV antiviral inconclusive
CC(=O)n1cc(N(C(=O)CCl)c2ccc(Cl)cc2)c2ccccc21	Sm TGR inh 0.316µM, FMDV antiviral 11.2µM (no result: VACV Venus inh, Vaccinia mCherry, Lassa entry inh, MARV entry inh)
CCN1C(=NCC(C)C)N[C@H](c2ccccc2)[C@H](C(=O)OC)[C@H]1C	none (no result: VACV Venus inh, Vaccinia mCherry, Sm TGR inh, FMDV antiviral)
Cc1[nH]c2ccccc2c1C(C[N+](=O)[O-])c1cccc(O)c1 (configuration not stated)	none
O=C1CC(c2ccc3c(c2)OCCO3)Oc2ccc([N+](=O)[O-])cc21 (configuration not stated)	Sm TGR inh 89.1µM, FMDV antiviral inconclusive (no result: VACV Venus inh, Vaccinia mCherry, Lassa entry inh, MARV entry inh)
Cc1cccc(CNC(=O)c2cnn(-c3nccc(-c4cc5ccccc5o4)n3)c2C2CC2)n1	none (no result: Sm TGR inh, Lassa entry inh, MARV entry inh)
Cc1ccc(-c2c[n+](CC(=O)c3ccc(Br)cc3)c3n2CCCCC3)cc1	Lassa entry inh inconclusive, MARV entry inh 10µM, FMDV antiviral inconclusive
Fc1ccccc1CNCCc1ccc2c(c1)OCO2	Sm TGR inh 10µM (no result: VACV Venus inh, Vaccinia mCherry, Lassa entry inh, MARV entry inh)
COc1cccc(N2CCN(S(=O)(=O)c3ccc(-c4cc(C(F)(F)F)on4)s3)CC2)c1	none (no result: MARV entry inh)
CC(C)n1cnc(S(=O)(=O)N2CCCC(C(=O)NCc3ccccc3Cl)C2)c1 (configuration not stated)	none (no result: MARV entry inh)
COc1cc(NC(=O)/C=C/c2ccccc2)c(C(=O)O)cc1OC	none (no result: Lassa entry inh, MARV entry inh)
O=C(c1nn2c(C(F)(F)F)cc(-c3ccco3)nc2c1Br)N1CCCc2ccccc21	VACV Venus inh inconclusive, Vaccinia mCherry inconclusive, Sm TGR inh 35µM, Lassa entry inh inconclusive, MARV entry inh inconclusive
CCN(CC)c1ccc(NS(=O)(=O)c2cc3[nH]c(=O)c(=O)[nH]c3cc2C)c(C)c1	Sm TGR inh 35µM (no result: MARV entry inh)
Cc1noc(C)c1S(=O)(=O)N1CCCC(C(=O)Nc2ccc(C(C)C)cc2)C1 (configuration not stated)	MARV entry inh inconclusive
O=C(NCC1CCCO1)c1cccc(NS(=O)(=O)c2ccccc2)c1 (configuration not stated)	MARV entry inh inconclusive
CCN1C(=O)/C(=C/N(C(C)=O)c2ccccc2)N(c2ccccc2)C1=S	Sm TGR inh inconclusive, FMDV antiviral 32µM
Cc1oc(-c2cccc(NC(=O)C3CCCN(C)C3)c2)nc1CNC(=O)c1coc2c1C(=O)CCC2 (configuration not stated)	none (no result: Sm TGR inh, Lassa entry inh, MARV entry inh)
CCOc1ccc(NC(=O)CC2C(=O)N(c3ccc(F)cc3)C(=O)N2CCc2sccc2C)cc1 (configuration not stated)	Lassa entry inh inconclusive, MARV entry inh inconclusive
CC1C/C(=N\NC(N)=S)c2cc(Cl)ccc2S1 (configuration not stated)	VACV Venus inh inconclusive, Vaccinia mCherry inconclusive, Lassa entry inh inconclusive, MARV entry inh 13µM, FMDV antiviral inconclusive
C=CCc1cc(Cl)ccc1OCCCNC(C)CC (configuration not stated)	Lassa entry inh inconclusive, MARV entry inh 2.91µM, FMDV antiviral inconclusive
Cc1cccc(-c2noc(-c3ccccc3C(=O)NCc3ccco3)n2)c1	Sm TGR inh 22µM
CC[C@@H](C)[C@H](NC(=O)OC(C)(C)C)c1nnc(S(=O)(=O)Cc2cc(C)ccc2C)o1	VACV Venus inh inconclusive, Sm TGR inh 2.8µM, Lassa entry inh 10µM, MARV entry inh inconclusive (no result: Vaccinia mCherry)
CC(=O)C1(C)CCC2C3C=C(C)C4=CC(=O)CCC4(C)C3CCC21C (configuration not stated)	Lassa entry inh inconclusive, MARV entry inh 11µM (no result: Sm TGR inh)
COC(=O)c1ccc2c(=O)n(CCCCCC(=O)N3CCN(c4cc(Cl)ccc4C)CC3)c(=O)[nH]c2c1	Lassa entry inh inconclusive, FMDV antiviral 14µM (no result: MARV entry inh)
C#CCOCCOCCOCCNc1nc(N2CCN(C(=O)[C@H]([C@@H](C)CC)n3cc([C@@H](N)CO)nn3)CC2)nc(N2CCN(C(=O)[C@H]([C@@H](C)CC)n3cc([C@@H](N)CC(C)C)nn3)CC2)n1	Sm TGR inh 35.5µM (no result: Lassa entry inh, MARV entry inh)
CCOCCn1c(=O)c2c(nc3n2CCN3c2ccc(C)c(C)c2)n(C)c1=O	none (no result: MARV entry inh)
O=C(NCC1CCCO1)c1nn2c(C(F)(F)F)cc(-c3ccco3)nc2c1Cl (configuration not stated)	none (no result: Sm TGR inh)
CCc1nc2cc(C(=O)N[C@H]3CCCCNC3=O)cc(NC(=O)c3ccccc3OC)c2n1C	none (no result: Sm TGR inh, Lassa entry inh, MARV entry inh)
COc1ccc(CN2COc3ccc4c(C)cc(=O)oc4c3C2)cc1	none (no result: MARV entry inh)
Cc1nc2cc(-c3ccsc3-n3c(C)ccc3C)[nH]n2c(=O)c1Cl	FMDV antiviral 31.6µM
CC(C(=O)O)n1nnc2ccccc21 (configuration not stated)	none
C[C@@H]1CC[C@H]2C(=O)N(Cc3cccc([N+](=O)[O-])c3)C[C@@H](O)CN2[C@@H]1c1ccc(Br)cc1	none (no result: VACV Venus inh, Vaccinia mCherry, Sm TGR inh, Lassa entry inh, FMDV antiviral)
CCOc1cccc(/C=N/NC(=O)c2cc(-c3cccn3C)n[nH]2)c1O	VACV Venus inh inconclusive, Vaccinia mCherry inconclusive, Lassa entry inh 22µM, MARV entry inh inconclusive
COc1cc(/C=C2/C(C)=C(C#N)c3nc(N)c(C#N)c(C)c32)ccc1OCC(=O)O	MARV entry inh inconclusive (no result: Sm TGR inh)
COc1cccc(N2CCN(C3CC(=O)N(c4ccc(F)c(Cl)c4)C3=O)CC2)c1 (configuration not stated)	Sm TGR inh 50.1µM
Cc1cc(NC(=O)CCNS(=O)(=O)c2ccc3c(c2)CCCC(=O)N3)ccc1Br	none (no result: MARV entry inh)
